Measurements as given in ChEMBL document CHEMBL1961873, “Compounds: GSK PKIS; Assays: Nanosyn kinase panel” (2012).

Columns and labels:
[1] = target: Protein kinase C gamma type (Homo sapiens) (UniProt P05129); details: at 1 µM;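 also: each value is an averaged percent inhibition of the enzyme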
[2] = target: T1, Protein kinase C iota type (Homo sapiens) (UniProt P41743); details: at 0.1 µM
T1 sequence (whole entry): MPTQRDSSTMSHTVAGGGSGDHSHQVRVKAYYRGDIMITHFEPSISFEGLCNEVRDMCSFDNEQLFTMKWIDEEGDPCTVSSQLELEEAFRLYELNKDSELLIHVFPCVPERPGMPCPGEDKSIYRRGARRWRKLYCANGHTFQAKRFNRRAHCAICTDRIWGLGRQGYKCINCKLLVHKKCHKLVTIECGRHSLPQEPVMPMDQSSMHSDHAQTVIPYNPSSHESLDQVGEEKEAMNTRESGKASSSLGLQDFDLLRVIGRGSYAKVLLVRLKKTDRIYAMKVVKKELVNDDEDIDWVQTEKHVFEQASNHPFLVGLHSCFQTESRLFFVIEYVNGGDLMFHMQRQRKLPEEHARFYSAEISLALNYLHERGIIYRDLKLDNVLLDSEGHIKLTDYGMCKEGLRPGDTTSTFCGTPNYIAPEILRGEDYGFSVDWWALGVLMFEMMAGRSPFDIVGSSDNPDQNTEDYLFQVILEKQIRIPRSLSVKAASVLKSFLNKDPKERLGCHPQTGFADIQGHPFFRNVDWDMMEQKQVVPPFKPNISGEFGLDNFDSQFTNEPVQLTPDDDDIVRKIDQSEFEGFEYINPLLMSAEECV

[3] = target: T1, Protein kinase C iota type (Homo sapiens); details: at 1 µM
[4] = target: Protein kinase C theta type (Homo sapiens) (UniProt Q04759); details: at 0.1 µM
Sequence of Protein kinase C theta type (Homo sapiens) (Q04759 whole entry, looked up): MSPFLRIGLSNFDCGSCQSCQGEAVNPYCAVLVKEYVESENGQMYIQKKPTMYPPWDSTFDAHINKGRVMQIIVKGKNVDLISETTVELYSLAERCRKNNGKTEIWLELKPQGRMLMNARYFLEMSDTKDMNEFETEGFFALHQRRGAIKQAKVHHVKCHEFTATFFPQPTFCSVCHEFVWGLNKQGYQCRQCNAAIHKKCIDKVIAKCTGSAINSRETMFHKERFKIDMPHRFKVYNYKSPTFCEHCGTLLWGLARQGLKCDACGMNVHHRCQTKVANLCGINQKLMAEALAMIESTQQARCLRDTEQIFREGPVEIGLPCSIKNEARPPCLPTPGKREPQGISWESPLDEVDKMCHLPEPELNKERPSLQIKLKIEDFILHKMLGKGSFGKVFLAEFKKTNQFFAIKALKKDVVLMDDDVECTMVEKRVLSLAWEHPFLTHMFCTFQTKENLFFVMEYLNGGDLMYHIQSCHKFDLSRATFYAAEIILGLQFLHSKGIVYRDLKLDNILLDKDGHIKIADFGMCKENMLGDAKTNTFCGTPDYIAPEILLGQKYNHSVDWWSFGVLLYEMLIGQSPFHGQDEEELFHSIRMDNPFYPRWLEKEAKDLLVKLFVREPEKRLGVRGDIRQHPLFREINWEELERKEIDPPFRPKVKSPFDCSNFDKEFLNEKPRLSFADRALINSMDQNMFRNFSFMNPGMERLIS

[5] = target: Protein kinase C theta type (Homo sapiens) (UniProt Q04759); details: at 1 µM
[6] = target: Protein kinase C beta type (Homo sapiens) (UniProt P05771); details: at 0.1 µM
Sequence of Protein kinase C beta type (Homo sapiens) (P05771 2-671 limits assumed): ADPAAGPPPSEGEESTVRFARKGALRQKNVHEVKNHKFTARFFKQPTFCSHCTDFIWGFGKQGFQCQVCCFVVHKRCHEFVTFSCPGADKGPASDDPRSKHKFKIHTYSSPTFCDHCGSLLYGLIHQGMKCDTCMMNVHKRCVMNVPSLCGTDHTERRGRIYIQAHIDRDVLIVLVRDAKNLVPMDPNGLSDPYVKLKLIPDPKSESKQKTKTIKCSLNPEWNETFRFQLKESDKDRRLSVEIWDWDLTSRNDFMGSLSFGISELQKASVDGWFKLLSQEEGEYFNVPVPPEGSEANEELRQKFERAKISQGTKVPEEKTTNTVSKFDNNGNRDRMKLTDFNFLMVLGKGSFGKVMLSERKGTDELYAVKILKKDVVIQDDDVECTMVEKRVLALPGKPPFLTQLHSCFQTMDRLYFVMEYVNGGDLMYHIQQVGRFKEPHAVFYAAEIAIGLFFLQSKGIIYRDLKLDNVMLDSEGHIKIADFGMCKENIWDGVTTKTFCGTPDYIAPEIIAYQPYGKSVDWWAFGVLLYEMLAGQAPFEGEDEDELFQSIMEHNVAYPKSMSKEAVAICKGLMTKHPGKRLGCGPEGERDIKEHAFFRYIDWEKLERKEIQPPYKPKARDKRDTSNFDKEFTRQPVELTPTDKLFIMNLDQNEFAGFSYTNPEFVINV

[7] = target: Protein kinase C beta type (Homo sapiens) (UniProt P05771); details: at 1 µM
[8] = target: T2, Serine/threonine-protein kinase D1 (Homo sapiens) (UniProt Q15139); details: at 0.1 µM
T2 sequence (whole entry): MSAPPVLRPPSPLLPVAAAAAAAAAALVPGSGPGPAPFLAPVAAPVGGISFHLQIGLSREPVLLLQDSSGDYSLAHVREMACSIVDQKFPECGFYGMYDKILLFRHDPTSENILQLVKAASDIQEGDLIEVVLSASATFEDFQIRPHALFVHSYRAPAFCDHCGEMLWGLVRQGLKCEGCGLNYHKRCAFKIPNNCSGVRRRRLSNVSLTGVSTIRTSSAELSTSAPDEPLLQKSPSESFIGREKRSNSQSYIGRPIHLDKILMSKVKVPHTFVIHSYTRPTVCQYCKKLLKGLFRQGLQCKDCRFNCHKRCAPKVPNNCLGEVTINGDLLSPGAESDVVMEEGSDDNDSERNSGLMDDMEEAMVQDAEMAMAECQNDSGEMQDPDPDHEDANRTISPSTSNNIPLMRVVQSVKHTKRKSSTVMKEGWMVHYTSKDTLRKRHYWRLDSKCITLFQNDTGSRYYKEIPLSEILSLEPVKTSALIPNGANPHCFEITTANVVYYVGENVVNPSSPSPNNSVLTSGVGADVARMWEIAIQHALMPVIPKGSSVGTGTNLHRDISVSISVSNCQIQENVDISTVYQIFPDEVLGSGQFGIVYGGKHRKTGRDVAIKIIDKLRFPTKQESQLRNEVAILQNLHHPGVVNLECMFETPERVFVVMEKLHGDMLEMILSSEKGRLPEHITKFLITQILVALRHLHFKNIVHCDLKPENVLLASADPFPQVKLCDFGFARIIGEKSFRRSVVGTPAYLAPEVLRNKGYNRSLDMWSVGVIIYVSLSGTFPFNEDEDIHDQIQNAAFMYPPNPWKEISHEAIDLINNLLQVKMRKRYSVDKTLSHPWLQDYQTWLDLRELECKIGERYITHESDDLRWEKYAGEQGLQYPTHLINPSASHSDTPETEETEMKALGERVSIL

[9] = target: T2, Serine/threonine-protein kinase D1 (Homo sapiens); details: at 1 µM
[10] = target: T3, Serine/threonine-protein kinase D2 (Homo sapiens) (UniProt Q9BZL6); details: at 0.1 µM;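 also: reported percent inhibition values are means, part of the GSK PKIS kinase panel screen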
T3 sequence (whole entry): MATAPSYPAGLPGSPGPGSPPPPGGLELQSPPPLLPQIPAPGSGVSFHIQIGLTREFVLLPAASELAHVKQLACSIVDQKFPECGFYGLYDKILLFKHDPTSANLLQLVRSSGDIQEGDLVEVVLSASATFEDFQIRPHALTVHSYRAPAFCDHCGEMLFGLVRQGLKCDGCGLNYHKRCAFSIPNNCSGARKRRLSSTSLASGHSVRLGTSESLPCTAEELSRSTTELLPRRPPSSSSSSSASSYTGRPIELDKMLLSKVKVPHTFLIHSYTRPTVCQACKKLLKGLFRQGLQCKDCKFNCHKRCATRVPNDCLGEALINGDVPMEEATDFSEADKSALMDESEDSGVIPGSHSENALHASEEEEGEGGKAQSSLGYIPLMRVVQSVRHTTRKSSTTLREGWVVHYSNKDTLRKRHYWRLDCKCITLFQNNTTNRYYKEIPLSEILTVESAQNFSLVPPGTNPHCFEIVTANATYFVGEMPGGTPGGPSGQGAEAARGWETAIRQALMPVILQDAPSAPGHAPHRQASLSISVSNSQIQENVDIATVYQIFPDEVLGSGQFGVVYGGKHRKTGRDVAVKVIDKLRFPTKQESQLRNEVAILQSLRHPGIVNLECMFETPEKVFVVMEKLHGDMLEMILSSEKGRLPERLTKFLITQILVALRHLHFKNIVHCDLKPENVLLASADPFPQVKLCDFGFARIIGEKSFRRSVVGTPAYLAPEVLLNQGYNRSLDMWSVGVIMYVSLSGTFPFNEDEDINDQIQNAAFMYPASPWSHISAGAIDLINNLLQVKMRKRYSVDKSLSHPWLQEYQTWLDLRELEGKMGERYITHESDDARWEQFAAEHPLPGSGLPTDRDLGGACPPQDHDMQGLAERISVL

Compound `N#Cc1c(NC(=O)CN2CCOCC2)sc2c1CCCC2` has an inhibition [1] of 4.29%, an inhibition [2] of 1.29% and an inhibition [3] of 0.6%. It also gave an inhibition [4] of 3.07%, an inhibition [5] of 3.7% and an inhibition [6] of 1.49%. For the same compound, the inhibition [7] was 2.84%, the inhibition [8] was 3.69% and the inhibition [9] was 6.16%. For the same compound, the inhibition [10] was 3.86%.
With `[O-][S+]1CCN(Cc2ccc(-c3ccc4ncnc(Nc5ccc(OCc6cccc(F)c6)c(Cl)c5)c4c3)o2)CC1` the inhibition [1] was 1.04%, the inhibition [2] was 3.42% and the inhibition [3] was 2.26%. For the same compound, the inhibition [4] was 2.17%, the inhibition [5] was 2.74% and the inhibition [6] was 2.05%. For the same compound, the inhibition [7] was 2.51%, the inhibition [8] was 5.58% and the inhibition [9] was 10.6%. For the same compound, the inhibition [10] was 4.6%.
`CCn1cc(-c2ccnc3[nH]ccc23)c(-c2cccc(NC(=O)Nc3ccc(OCc4ccccc4)cc3)c2)n1` gave an inhibition [1] of 2.68%, an inhibition [2] of -0.3% and an inhibition [3] of 0.28%. It also gave an inhibition [4] of 0.93%, an inhibition [5] of 1.88% and an inhibition [6] of 0.47%. It also gave an inhibition [7] of 1.93%, an inhibition [8] of 2.3% and an inhibition [9] of 5.37%. It also gave an inhibition [10] of 18.8%.
Compound `Fc1ccc(-c2nn3ccccc3c2-c2ccncc2)cc1` has an inhibition [1] of 2.4%, an inhibition [2] of 0.48% and an inhibition [3] of 3.99%. The inhibition [4] was 0.74%, the inhibition [5] was 2.07% and the inhibition [6] was 1.95%. For the same compound, the inhibition [7] was 10.9%, the inhibition [8] was 1.78% and the inhibition [9] was 6.49%. The inhibition [10] was 1.93%.
With `COc1cc2ncn(-c3cc(OCc4ccccc4C(F)(F)F)c(C(=O)N(C)C)s3)c2cc1OC` the inhibition [1] was 0.13%, the inhibition [2] was -0.68% and the inhibition [3] was -2.2%. The inhibition [4] was 0.14%, the inhibition [5] was -0.71% and the inhibition [6] was 0.03%. For the same compound, the inhibition [7] was 0.09%, the inhibition [8] was 0.6% and the inhibition [9] was 1.47%. It also gave an inhibition [10] of 1.09%.
For `FC(F)(F)c1cccc(-c2nn3ncccc3c2-c2ccnc(Nc3ccc4c(c3)OCCO4)n2)c1`, the inhibition [1] was 2.4%, the inhibition [2] was -1.47% and the inhibition [3] was 2.18%. It also gave an inhibition [4] of 0.59%, an inhibition [5] of -0.24% and an inhibition [6] of 0.37%. It also gave an inhibition [7] of 0.77%, an inhibition [8] of 3.4% and an inhibition [9] of 33.6%. For the same compound, the inhibition [10] was 5.98%.
With `COc1ccc(-c2nn3ncccc3c2-c2ccnc(Nc3ccc4c(c3)OCCO4)n2)cc1` the inhibition [1] was 3.96%, the inhibition [2] was -0.29% and the inhibition [3] was 0.67%. The inhibition [4] was 0.69%, the inhibition [5] was 2.58% and the inhibition [6] was 1.22%. It also gave an inhibition [7] of 7.32%, an inhibition [8] of 3.21% and an inhibition [9] of 6.6%. The inhibition [10] was 2.69%.
`Cc1cccc2c1NC(=O)/C2=N\Nc1ccc(S(N)(=O)=O)cc1` showed an inhibition [1] of -2.77%, an inhibition [2] of 1.18% and an inhibition [3] of 2.53%. It also gave an inhibition [4] of 0.85%, an inhibition [5] of 0.4% and an inhibition [6] of 2.86%. It also gave an inhibition [7] of 0.46%, an inhibition [8] of 2.89% and an inhibition [9] of 4.31%. The inhibition [10] was 2.72%.
Compound `CC(C)COC(=O)c1ccc2c(c1)/C(=C/Nc1ccc(S(N)(=O)=O)cc1)C(=O)N2` has an inhibition [1] of 9.06%, an inhibition [2] of -0.44% and an inhibition [3] of 1.73%. The inhibition [4] was 2.36%, the inhibition [5] was 7.78% and the inhibition [6] was 3.37%. For the same compound, the inhibition [7] was 6.47%, the inhibition [8] was 4.18% and the inhibition [9] was 56%. It also gave an inhibition [10] of 4.41%.
`CNC(=O)c1cc(-c2ccc(F)cc2)cc(-c2ccc(S(=O)(=O)N3CCCC3)cc2)c1N` showed an inhibition [1] of 2.53%, an inhibition [2] of 1.11% and an inhibition [3] of 1.04%. The inhibition [4] was 0.84%, the inhibition [5] was 1.4% and the inhibition [6] was -0.56%. The inhibition [7] was 1.04%, the inhibition [8] was 3.87% and the inhibition [9] was 4.98%. It also gave an inhibition [10] of 2.4%.
Work on `CNC(=O)c1cccc(C#Cc2cncnc2Nc2ccc(OCc3cccc(F)c3)c(Cl)c2)c1` yielded an inhibition [1] of -1.09%, an inhibition [2] of 0.26% and an inhibition [3] of -0.26%. The inhibition [4] was 0.09%, the inhibition [5] was 1.85% and the inhibition [6] was -3.35%. For the same compound, the inhibition [7] was -0.69%, the inhibition [8] was 0.59% and the inhibition [9] was -0.61%. The inhibition [10] was -0.57%.
Work on `CCCN(CCS(C)(=O)=O)Cc1ccc(-c2ccc3ncnc(Nc4ccc(OCc5cccc(F)c5)c(Cl)c4)c3c2)o1` yielded an inhibition [1] of 2.5%, an inhibition [2] of 1.67% and an inhibition [3] of -0.59%. For the same compound, the inhibition [4] was 0.4%, the inhibition [5] was 0.62% and the inhibition [6] was 1.13%. The inhibition [7] was 2.02%, the inhibition [8] was 1.1% and the inhibition [9] was 2.52%. For the same compound, the inhibition [10] was 0.95%.
Compound `CNC(=O)c1cncc(/C=C/c2ccccc2Cl)c1` has an inhibition [1] of 3.18%, an inhibition [2] of 1.77% and an inhibition [3] of 0.56%. For the same compound, the inhibition [4] was 1.22%, the inhibition [5] was 3.14% and the inhibition [6] was 2.46%. For the same compound, the inhibition [7] was 1.4%, the inhibition [8] was 1.19% and the inhibition [9] was -1.46%. For the same compound, the inhibition [10] was -1%.
In the case of `Nc1ncc(-c2cccc(S(N)(=O)=O)c2)c2scc(-c3ccc(F)c(Cl)c3)c12`, the inhibition [1] is reported as 2.77%, the inhibition [2] is reported as 1.76% and the inhibition [3] is reported as 2.27%. The inhibition [4] was 1.73%, the inhibition [5] was 2.11% and the inhibition [6] was 0.92%. For the same compound, the inhibition [7] was 1.52%, the inhibition [8] was 6.59% and the inhibition [9] was 35%. The inhibition [10] was 8.43%.
For `COc1cc(/C=N/Nc2ncnc3[nH]ncc23)ccc1O`, the inhibition [1] was 8.27%, the inhibition [2] was 2.83% and the inhibition [3] was 2.53%. It also gave an inhibition [4] of 2.3%, an inhibition [5] of 4.29% and an inhibition [6] of 0.58%. The inhibition [7] was 4.16%, the inhibition [8] was 2.99% and the inhibition [9] was 4.19%. For the same compound, the inhibition [10] was 2.81%.
`O=C(O[C@H]1CN[C@H](C#Cc2cc3ncnc(Nc4ccc(Cc5ccccc5)cc4)c3s2)C1)N1CCOCC1` gave an inhibition [1] of 3.28%, an inhibition [2] of 2.08% and an inhibition [3] of 2.38%. For the same compound, the inhibition [4] was 1.84%, the inhibition [5] was 2.2% and the inhibition [6] was 2.68%. It also gave an inhibition [7] of 4.05%, an inhibition [8] of 2.54% and an inhibition [9] of 3.43%. For the same compound, the inhibition [10] was 3.17%.
In the case of `COc1ccc(-c2oc3ncnc(N)c3c2-c2ccc(NC(=O)Nc3cc(C(F)(F)F)ccc3F)cc2)cc1`, the inhibition [1] is reported as 6.08%, the inhibition [2] is reported as 3.51% and the inhibition [3] is reported as 0.63%. The inhibition [4] was 3.51%, the inhibition [5] was 5.06% and the inhibition [6] was 1.71%. The inhibition [7] was 4.49%, the inhibition [8] was 2.73% and the inhibition [9] was 3.09%. For the same compound, the inhibition [10] was 3.37%.
